In ChEMBL document CHEMBL4296182, “CO-ADD screening of NIH NCI Diversity Set V” one finds Inhibition data, which are given here for 24 compounds.

The test system of one assay is Staphylococcus aureus. Briefly: Antibacterial activity against Staphylococcus aureus MRSA ATCC 43300 (CO-ADD:GP_020); MIC in CAMBH media using NBS plates, by Resazurin F(560/590). The class given is functional. The settings on record: Concentration 20 uM, ASSAY_TEST Inhibition of Bacterial Growth, detection method Resazurin, Fluorescence (ex560/em590), MEDIA CAMHB, plate type 384well, CORNING #3640, time 18 hr.

In the next assay the test system is Acinetobacter baumannii. Briefly: Antibacterial activity against Acinetobacter baumannii ATCC 19606 (CO-ADD:GN_034); MIC in CAMBH media using NBS plates, by Resazurin F(560/590). The class given is functional. The note with it: Concentration 20 uM, ASSAY_TEST Inhibition of Bacterial Growth, detection method Resazurin, Fluorescence (ex560/em590), MEDIA CAMHB, plate type 384well, CORNING #3640, time 18 hr. In general terms: Alamar Blue is a resazurin reagent that responds to reducing activity.

The next assay has as its system Escherichia coli. As to the kind of experiment: Antibacterial activity against Escherichia coli ATCC 25922 (CO-ADD:GN_001); MIC in CAMBH media using NBS plates, by Resazurin F(560/590). The settings on record: Concentration 20 uM, ASSAY_TEST Inhibition of Bacterial Growth, detection method Resazurin, Fluorescence (ex560/em590), MEDIA CAMHB, plate type 384well, CORNING #3640, time 18 hr. The class given is functional.

For another assay, the system named is Klebsiella pneumoniae. The settings on record: Concentration 20 uM; ASSAY_TEST Inhibition of Bacterial Growth; detection method Absorption (OD600); MEDIA CAMHB; plate type 384well; NBS; CORNING #3640; time 18 hr.
In another assay the test system is Candida albicans. The note with it: 20 µM.
The next assay relates to Cryptococcus neoformans. The settings on record: Concentration 20 uM; ASSAY_TEST Inhibition of Fungal Growth; detection method Resazurin; Absorption (OD600-OD570); plate type 384well; NBS; CORNING #3640.

For part of these data: Potency and affinity values are given separately.

For the compound `CC(C)NC1C2CCC(CC2)C1(O)c1ccc(Cl)c(Cl)c1.CS(=O)(=O)O` (centres undefined), the Inhibition with Staphylococcus aureus is 8.47%; with Acinetobacter baumannii it was -0.12%; with Escherichia coli, 14.13%; in the assay on Klebsiella pneumoniae it was 12.75%; with Candida albicans it was 0.41%; with Cryptococcus neoformans, -1.76%.
In the case of `O=C(Nc1ccc(F)cc1)Oc1cccnc1O`, the Inhibition in the assay with Staphylococcus aureus is 10.32%; with Acinetobacter baumannii it was 2.12%; in the assay on Escherichia coli, 1.72%; in the assay on Klebsiella pneumoniae, 11.14%; in the assay with Candida albicans it was 5.85%; with Cryptococcus neoformans, -4.36%.
Consider `CC1=CC(O)C(O)C2(C)C1CC1OC(=O)C(O)C3C(C)C(O)C4(O)OCC13C42` (centres undefined), for which the Inhibition is 9.24% with Staphylococcus aureus; 4.24% in the assay with Acinetobacter baumannii; -0.01% with Escherichia coli; 12.12% in the assay on Klebsiella pneumoniae; -0.21% with Candida albicans; -7.24% in the assay with Cryptococcus neoformans.
`O=[N+]([O-])c1cc(-c2ccc([As](=O)(O)O)cc2)ccc1[As](=O)(O)O`: the Inhibition in the assay on Staphylococcus aureus was 16.49%; in the assay on Acinetobacter baumannii, -5.02%; in the assay on Escherichia coli, 9.73%; in the assay with Klebsiella pneumoniae, 17.36%; with Candida albicans, 0.95%; in the assay on Cryptococcus neoformans, -9.04%.
With `C/C=C/CC1(CC)C(=O)NC(=S)NC1=O`, the Inhibition is -2.18% with Staphylococcus aureus; -12.12% in the assay with Acinetobacter baumannii; -2.34% in the assay with Escherichia coli; 1.47% in the assay on Klebsiella pneumoniae; 1.14% in the assay on Candida albicans; 0.11% with Cryptococcus neoformans.
For `COc1ccccc1NC(=O)Oc1cccc(OC(=O)c2ccccc2)c1`, the Inhibition in the assay with Staphylococcus aureus is 4.53%; with Acinetobacter baumannii, -1.36%; in the assay on Escherichia coli, -8.4%; with Klebsiella pneumoniae, 19.47%; in the assay with Candida albicans it was 8.34%; with Cryptococcus neoformans it was -0.97%.
Consider `O=C1NC(=O)C(=Cc2csc3ccccc23)C(=O)N1`, for which the Inhibition in the assay on Staphylococcus aureus was -1.57%; with Acinetobacter baumannii it was 11.43%; with Escherichia coli, 7.83%; in the assay on Klebsiella pneumoniae, 15.53%; in the assay on Candida albicans, 23.9%; with Cryptococcus neoformans it was -17.03%.
With `Cc1c(C(=O)c2ccccc2)c2ccccc2n1C`, the Inhibition with Staphylococcus aureus is 14.29%; with Acinetobacter baumannii, -0.59%; in the assay on Escherichia coli it was 13.79%; with Klebsiella pneumoniae, 4.42%; with Candida albicans, 1.53%; in the assay with Cryptococcus neoformans, -16.28%.
In the case of `CC(=O)Nc1cccc([As](=O)(c2cccc(NC(C)=O)c2)c2cccc(NC(C)=O)c2)c1`, the Inhibition in the assay on Staphylococcus aureus is 0.93%; in the assay on Acinetobacter baumannii it was 1.38%; with Escherichia coli, -5.49%; with Klebsiella pneumoniae it was 9.67%; with Candida albicans, 0.37%; with Cryptococcus neoformans it was -8.79%.
With `CCC1CN1P(=O)(Oc1ccc(Cl)cc1)N1CC1CC` (centres undefined), the Inhibition in the assay with Staphylococcus aureus was 5.27%; in the assay with Acinetobacter baumannii, -3.62%; with Escherichia coli, 11.85%; with Klebsiella pneumoniae, 2.63%; in the assay on Candida albicans, 4.31%; in the assay with Cryptococcus neoformans, -4.87%.
As for `CC1CC(C)OP(=O)(OCCC#N)O1` (centres undefined), the Inhibition was 11.79% in the assay on Staphylococcus aureus; -12.84% with Acinetobacter baumannii; 9.51% in the assay with Escherichia coli; 9.69% in the assay with Klebsiella pneumoniae; -4.51% in the assay on Candida albicans; -8.12% in the assay on Cryptococcus neoformans.
Take `O=C1NC(=O)C(=Cc2ccc3ccccc3c2)C(=O)N1`: the Inhibition in the assay with Staphylococcus aureus was 0.11%; in the assay on Acinetobacter baumannii, 10.33%; with Escherichia coli it was -2.67%; in the assay on Klebsiella pneumoniae, 19.68%; in the assay with Candida albicans it was 25.6%; in the assay on Cryptococcus neoformans, -7.82%.
In the case of `c1cc(C2N3CCCN2CC3)ccn1` (centres undefined), the Inhibition in the assay on Staphylococcus aureus was 15.5%; in the assay with Acinetobacter baumannii it was -12.77%; with Escherichia coli, 15.45%; in the assay on Klebsiella pneumoniae it was 9%; in the assay with Candida albicans, -1.44%; with Cryptococcus neoformans, -3.06%.
On to `CNC(=O)Oc1ccc(N(C)C)cc1C(C)C`, for which the Inhibition was 11.71% in the assay with Staphylococcus aureus; -2.68% in the assay with Acinetobacter baumannii; 9.69% in the assay with Escherichia coli; 11.23% in the assay on Klebsiella pneumoniae; -1.51% with Candida albicans; -12.66% with Cryptococcus neoformans.
Consider `C=CCNC(=S)Nc1ccc(OC(=O)Nc2ccc(Cl)c(Cl)c2)cc1`, for which the Inhibition in the assay on Staphylococcus aureus is 9.35%; in the assay on Acinetobacter baumannii it was 4.81%; in the assay on Escherichia coli, 5.81%; with Klebsiella pneumoniae, 5.22%; with Candida albicans, 2.25%; in the assay with Cryptococcus neoformans, -4.79%.
With `CCCC(=O)N(C)C1=Nc2ccc(Cl)cc2C(c2ccccc2)=[N+]([O-])C1`, the Inhibition in the assay with Staphylococcus aureus is 11.96%; in the assay with Acinetobacter baumannii it was 1.65%; in the assay on Escherichia coli it was -7.17%; with Klebsiella pneumoniae, 24.44%; in the assay with Candida albicans, 4.49%; with Cryptococcus neoformans, -4.22%.
As for `CC[C@@]1(O)C(=O)OCc2c1cc1n(c2=O)Cc2cc3c(N)cccc3nc2-1` [9-AMINOCAMPTOTHECIN], the Inhibition with Staphylococcus aureus was 34.7%; with Acinetobacter baumannii it was -5.64%; with Escherichia coli it was 12.69%; with Klebsiella pneumoniae, 8.25%; in the assay on Candida albicans, 4.9%; in the assay on Cryptococcus neoformans, -6.8%.
On to `COc1ccc(CCNC2(C#N)CCCCC2)cc1OC`, for which the Inhibition in the assay on Staphylococcus aureus is 2.96%; in the assay with Acinetobacter baumannii, -11.77%; in the assay with Escherichia coli, 4.72%; in the assay with Klebsiella pneumoniae, 9.13%; with Candida albicans, 2.4%; in the assay with Cryptococcus neoformans it was -6.07%.
In the case of `NN=C1C(Cl)=C(Cl)C(Cl)=C1Cl`, the Inhibition in the assay on Staphylococcus aureus is -27.05%; in the assay on Acinetobacter baumannii, -7.11%; in the assay with Escherichia coli, -15.84%; with Klebsiella pneumoniae, 1.32%; with Candida albicans, 38.7%; in the assay with Cryptococcus neoformans it was 5.21%.
Take `Cc1nc(C)c(C(=O)N/N=C/c2ccc(N(CCCl)CCCl)cc2)s1`: the Inhibition in the assay on Staphylococcus aureus is 4.54%; in the assay on Acinetobacter baumannii it was 12.95%; in the assay on Escherichia coli, 1.76%; in the assay with Klebsiella pneumoniae, 6.18%; in the assay on Candida albicans, -1.16%; in the assay with Cryptococcus neoformans it was -8.81%.
`Nc1nc(N)c2cnnn2n1`: the Inhibition is -6.46% in the assay with Staphylococcus aureus; -8.05% in the assay with Acinetobacter baumannii; -17.28% with Escherichia coli; 8.25% with Klebsiella pneumoniae; 5.35% in the assay on Candida albicans; 23.1% with Cryptococcus neoformans.
Consider `Cc1ccccc1NC(=O)Oc1cccc(OC(=O)c2ccccc2)c1`, for which the Inhibition in the assay on Staphylococcus aureus is 23.15%; with Acinetobacter baumannii it was 5.34%; with Escherichia coli, 4.68%; in the assay on Klebsiella pneumoniae, 11.95%; in the assay on Candida albicans it was 0.43%; in the assay on Cryptococcus neoformans, -5.38%.
As for `CCC1CN1P1(=O)OCC(C)([N+](=O)[O-])CO1` (centres undefined), the Inhibition was -8.05% in the assay on Staphylococcus aureus; -16.64% in the assay on Acinetobacter baumannii; 2.35% in the assay with Escherichia coli; 8.08% with Klebsiella pneumoniae; 0.16% with Candida albicans; 0.43% in the assay on Cryptococcus neoformans.
Turning to `Cn1cc(C=O)c2nccnc21`, the Inhibition is 0.99% in the assay on Staphylococcus aureus; -3.72% with Acinetobacter baumannii; -9.44% with Escherichia coli; 3.85% in the assay on Klebsiella pneumoniae; 1.67% in the assay on Candida albicans; 2.98% with Cryptococcus neoformans.

For orientation: Inhibition means the relative decrease from the control value, in per cent.
